NCF1 inh = blocks human p47phox regulatory protein of NADPH oxidases; P14598; p47phox/p22phox peptide binding, fluorescence polarization, 2 h; inhibition, % at 24.7 µM; 220,000 compounds, 0.53% hits;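 note: 0% = p47phox with labelled peptide and 100% = labelled peptide alone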
Target sequence (P14598 whole entry, looked up): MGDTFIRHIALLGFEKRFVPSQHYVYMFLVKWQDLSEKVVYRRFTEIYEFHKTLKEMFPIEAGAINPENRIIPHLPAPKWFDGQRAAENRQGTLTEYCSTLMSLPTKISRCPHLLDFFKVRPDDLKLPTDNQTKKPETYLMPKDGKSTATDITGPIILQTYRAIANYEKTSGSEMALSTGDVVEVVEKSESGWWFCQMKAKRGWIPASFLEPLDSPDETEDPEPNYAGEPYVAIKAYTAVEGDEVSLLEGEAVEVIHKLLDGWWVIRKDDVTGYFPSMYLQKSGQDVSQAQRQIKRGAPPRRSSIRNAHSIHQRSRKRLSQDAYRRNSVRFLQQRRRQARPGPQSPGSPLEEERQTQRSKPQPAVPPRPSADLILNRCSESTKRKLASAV
Mcl1 Noxa PPI = disrupts binding of human Mcl-1 to Noxa peptide | Q07820 | TR-FRET Mcl-1/Noxa peptide binding, 2 h | inhibition, % at 21.7 µM | 220,000 compounds, 1.5% hits | AID 1022;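 active = compounds that cut the protein-peptide binding signal by more than 50% relative to plate controls in a single-dose test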;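 note: His-tagged Mcl-1 with rhodamine Noxa BH3 peptide and terbium anti-His antibody; 0% = Mcl-1 plus Noxa peptide wells and 100% = peptide-only wells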
eIF4E 4G PPI = eIF4E/eIF4G interaction inhibition in translation initiation | inhibition, % at 21.7 µM | AID 782 | TR-FRET eIF4E-eIF4GI(517-606) binding, 2 h | P63073+Q04637 | 220,000 compounds, 0.37% hits;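 note: 0% = full FRET control wells and 100% = background wells lacking eIF4GI fragment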
Bim-Mcl-1 = disrupts Bim peptide binding to human Mcl-1; Q07820; Bead-based flow cytometry, Bim peptide-Mcl-1 binding; 190,000 compounds, 0.1% hits; inhibition, % at 10 µM; AID 1009; in the data active = inhibition above about 40%;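 note: 0% = no compound tracer wells and 100% = peptide blocker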
Mcl1 Bid PPI = disrupts binding of human Mcl-1 to Bid peptide; 220,000 compounds, 0.97% hits; inhibition, % at 21.7 µM; TR-FRET Mcl-1/Bid-Dy647 peptide binding, 1536-well; Q07820;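 active = compounds that cut the binding signal by more than half at the single screening dose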;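 note: His-tagged Mcl-1 with europium anti-His antibody binding Bid BH3 peptide; 0% = Mcl-1 plus peptide wells and 100% = peptide-only wells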
14-3-3 Bad inh = disrupts binding of bovine 14-3-3 zeta to phospho-Bad peptide | P63103 | TR-FRET 14-3-3zeta/Dy647-pBad peptide displacement, 1 h | inhibition, % at 21.7 µM | 220,000 compounds, 0.71% hits;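 active = inhibition above about 70%, limit read from the data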;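 note: 0% = full 14-3-3 plus peptide FRET controls and 100% = background without 14-3-3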
* hit, by the source's call; · = no result given; ! = not confirmed by another sample; [ ] = another dose, or the depositor's remark. Compounds with a hit are over-represented: about 3.3% of the library has one in this group of screens.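 Rule for the calls, unless noted: active = inhibition above about 30% (limit read from the data); inactive = the rest.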

SMILES	NCF1 inh	Mcl1 Noxa PPI	eIF4E 4G PPI	Bim-Mcl-1	Mcl1 Bid PPI	14-3-3 Bad inh
Cc1nc(SCC(=O)NC(=O)NC(C)(C)C)nc(C)c1C	-11	-21	-11	·	-17	-2
CC(=O)Nc1sc(N/N=C\c2ccccc2F)nc1-c1cccs1	-10	62*	5	-8	-9	5
S=c1[nH]nc(-c2ccc3ccccc3n2)o1	-5	26	-3	1	-28	82*[fluorescence artefact?]
Cc1cc(C)c[n+](-c2nc3ccccc3nc2C(=C=[N-])C#N)c1	-28	23	0	46*!	-30	-4
CC1CCN(CC(=O)NC(=O)NCc2ccccc2)CC1	-2	-1	-4	-5	3	1
CC(C)NC(=O)C(OC(=O)c1ccccc1)C(OC(=O)c1ccccc1)C(=O)O (centres undefined)	-13	2	0	-4	15	70*
CC(=O)OCC1=C(C(=O)O)N2C(=O)C(NC(=O)CCn3nc(C(F)(F)F)c(Br)c3C3CC3)C2SC1 (centres undefined)	-16	32	-2	0	35	-4
O=S(=O)(c1ccc2nc(Cc3cccc(C(F)(F)F)c3)[nH]c2c1)N1CCOCC1	-13	-13	-1	-5	-13	10
CC1(C)CC(=O)C2=C(C1)OC1OC(=O)CC21C (centres undefined)	2	6	4	-4	-15	0
CCOC(=O)c1ccc(NC(=S)N2CCN(CCNC3=CC(=O)CC(C)(C)C3)CC2)cc1	1	16	-2	0	-35	-6
COc1ccc(CCn2c(=S)[nH]c3ccc(N4CCOCC4)cc3c2=O)cc1OC	-9	38	-1	-1	-38	-14
CCOC(=O)c1ccc2nc(C)cc(Nc3cccc(C(=O)O)c3)c2c1	-10	-2	2	0	-18	-8
Cc1cc(C2=NNC(=NC3CC3)SC2)c(C)n1-c1c(C)n(C)n(-c2ccccc2)c1=O	13	52*	5	-2	7	15
CC(=O)NS(=O)(=O)c1ccc(N=c2ssc3c2-c2ccc(C)cc2NC3(C)C)cc1	1	9	6	-2	-37	-1
CC(C)C1CC(CCNCc2ccc(N(C)C)cc2)(c2ccccc2)CCO1 (centres undefined)	0	14	-2	-7	-31	-2
CCc1ccc(S(=O)(=O)Nc2cc(SCC(=O)O)c(O)c3ccccc23)cc1	-2	56*	5	4	-29	41
OCCNc1nc(N2CCN(Cc3ccccc3)CC2)nc2ccccc12	-17	46	-2	4	22	80*
O=C(Nc1nc2ccc([N+](=O)[O-])cc2s1)c1c(F)cccc1F	0	12	1	-4	-3	-2
CC1=CC(=O)C=C(C)C1=NOc1ccccc1[N+](=O)[O-]	1	15	1	-6	13	38
Cc1cccc(C2(c3cccc(C)c3)CC2C(=O)Nc2ccc([N+](=O)[O-])cc2O)c1 (centres undefined)	-24	14	-4	-4	-13	-15
COP1(=O)C=C[C@H](N(Cc2ccccc2)S(=O)(=O)c2ccccc2[N+](=O)[O-])[C@@H](C)O1 (some centres undefined)	-12	19	-3	·	-43	-1
COc1ccc(C(=O)Nc2nnc(Cc3cccs3)s2)cc1OC	-17	-6	-5	-4	-12	2
Cc1ccccc1CN1CCSc2sccc2C1=O	-5	-7	-2	-1	-12	-20
CCn1c(SCCN2CCCCC2)nnc1-c1ccc(S(=O)(=O)N2CCOCC2)cc1	-5	27	-15	-3	26	75*
Cc1cc(C)c(C)c(S(=O)(=O)NCCCN2CCOCC2)c1C	1	10	5	0	-1	86*
SMILES	NCF1 inh	Mcl1 Noxa PPI	eIF4E 4G PPI	Bim-Mcl-1	Mcl1 Bid PPI	14-3-3 Bad inh
NC(=O)C1CCN(C2=C(Cl)C(=O)c3ccccc3C2=O)CC1	7	88*	18	16	27	7
CC1=C2C(CCS2(=O)=O)CC2(C1)C(=O)OC(C)(C)OC2=O (centres undefined)	-10	24	8	66*	-11	-6
COc1ccc(C(=O)Nc2ncc3c(n2)CC(c2ccco2)CC3=O)cc1 (centres undefined)	-6	52*	-1	1	-25	-11
C#CCOCCOCCOCCNc1nc(N2CCN(C(=O)[C@H]([C@@H](C)CC)n3cc(CCCN=C(N)N)nn3)CC2)nc(N2CCN(C(=O)[C@H](C)n3cc(CCCN=C(N)N)nn3)CC2)n1	10	36	4	-4	45	75*
COc1cc(/C=C(\C#N)c2nc3c(s2)CCCC3)ccc1O	-46	51*	3	0	29	37
COc1ccc(N2C(=O)C3CCCN3C2c2cc(OC)c(OC)c(OC)c2)cc1 (centres undefined)	35*	-28	-11	-1	-25	12
Cc1csc(SCC(=O)NC(=O)NCCC(C)C)n1	-12	15	-3	-2	-18	-5
COc1ccc(NC(=O)C(Sc2nnc(-c3ccncc3)n2-c2ccccc2C)c2ccccc2)cc1Cl (centres undefined)	-22	-7	-1	-3	0	5
COc1cc2c(cc1OC)C(c1cccs1)N(C(=O)c1ccc(S(=O)(=O)N(C)C)cc1)CC2 (centres undefined)	-8	13	-6	·	-4	11
CCC/C(C)=N/NC(=O)c1ccccc1O	-5	23	8	0	-31	-9
Cc1cccc(C)c1NC(=S)/N=C/N(C)C	91*	-2	-2	0	-29	5
Cc1nc(C)n(CC(O)COc2ccc3c(c2)CCC3)n1 (centres undefined)	-6	4	0	-4	92*	11
Cc1ccccc1N/C(SCc1cccc(Br)c1)=C(/C#N)C(N)=O	-1	16	1	-11	12	71*[fluorescence artefact?]
CN=C(Nc1cccc(OC)c1)SC1CC(=O)N(c2ccc(C(=O)O)cc2)C1=O (centres undefined)	-3	22	1	1	-18	-3
O=Cc1cccn1-c1ccc(O)cc1	1	5	2	-3	-13	-15
CC(=O)Nc1sc(N/N=C\c2cccc(Cl)c2)nc1-c1cccs1	-15	37	-4	-6	-10	-6
CCOc1nsc(OCC)n1	6	59*	2	·	-4	1
O=C(NCC1CC1)c1ccc(Nc2nc3ccc(Br)cc3[nH]2)cc1	7	52*	2	0	13	35
CCn1c(-c2cc(Cl)ccc2OC)n[nH]c1=S	-2	59*	25	-4	42	3
CCOC(=O)C1(Cc2ccc(OC)cc2)CCN(C(=O)CN2CCCCC2=O)CC1	-3	7	-1	1	-20	-12
COCCCNC(=O)c1ccc2c3c(onc13)-c1ccccc1C2=O	-44	55*	1	·	-109	0
CCOc1ccccc1CN1CCN(S(=O)(=O)CC)CC1	12	20	-4	2	39	94*
CN(C)[C@@H]1C(=O)C(C(=O)NCN2CCCC2)=C(O)[C@@]2(O)C(=O)C3=C(O)c4c(O)cccc4[C@@](C)(O)C3CC12 (some centres undefined)	9	103*	64*	22	87*	85*
CCOc1ccc(-c2ccc(SCC)nn2)cc1	-3	-4	0	0	0	-5

Bioassay records deposited in PubChem by several laboratories.
